# Results as given in PubChem BioAssay AID2125 (NMMLSC, 2009).
# Unmarked numbers belong to inactive results.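 The calls were made as follows: active = combined score above 50, rising as EC50 falls below 10 µM and growth at top dose drops; inactive = the rest.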 Peptide text beside a SMILES is read from it. * marks the point of attachment. Cbz = O=C(OCc1ccccc1)*
# System: YE3959
# Assay: yeast strain panel proliferation effects – secondary panel, OD600, 26S proteasome disassembly project, profiling panel (AID 2125)
# Conditions: S. cerevisiae strain panel, growth OD600, 6-8 h, at 100 µM, hits give low values
row,SMILES,percent response (growth) [%]
1,CC(C)C[C@@H](C=O)NC(=O)[C@H](CC(C)C)NC(=O)[C@H](CC(C)C)NC(=O)OCc1ccccc1 (Cbz-Leu-Leu-Leu-aldehyde),52.8
2,CC(=O)N1C(=O)C(=C2C=C(C)OC(C)=C2)c2ccccc21,60.8
